# From PubChem BioAssay (NCI)
# About 83,000 compounds went through this panel and 20% of them were active in at least one assay; those are over-represented in the sample as a whole.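 Compound tested at a single concentration for 48 hours in 96-well plates; a percent growth value below 10 was scored as active.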 Calls of active or inactive are those of the source.
# Test system: HCT-15 colon
# Assay: NCI-60 one-dose screen, 48 h (100 = growth as untreated, 0 = no growth, -100 = all killed)
# Conditions: 10 µM unless noted
# Procedure: Growth inhibition of the HCT-15 human tumor cell line is measured as a screen for anti-cancer activity. Cells are grown in 96 well plates and exposed to the test compound for 48 hours. Compounds are tested at a single concentration, which is 10^-5 M for most compounds. The reported endpoint is percent growth (GI% or GIPRCNT), where numbers from 0 - 100% represent growth inhibition, and numbers from -100% - 0 represent cell death. For example, a value of 40 represents 60% growth inhibition. A value of 0 means no net growth occurred over the course of the experiment. A value of -40 indicates 40% of cells at the beginning of the experiment died by the end of the experiment. A value of -100 means all cells are dead at the end of the experiment.
# NCI-60 Human Tumor Cell Lines Screen was performed using the standard one-dose NCI protocol, which is described in more detail at https://dtp.cancer.gov/discovery_development/nci-60/default.htm.
# Compounds with GIPRCNT values below 10 were considered active. Activity score was based on GIPRCNT using the following formula: […]
# Score is 0 for GIPRCNT values of 100 or above, 50 for GIPRCNT values of 0, and 100 for GIPRCNT values of -100.
row,SMILES,growth
1,CC(/C=N/NC(N)=S)Cc1ccc(C(C)C)cc1 (stereo not given),80.2% (inactive)
2,COc1cc(-c2ccc(-[n+]3nc(-c4ccc([N+](=O)[O-])cc4)nn3-c3ccc([N+](=O)[O-])cc3)c(OC)c2)ccc1-[n+]1nc(-c2ccc([N+](=O)[O-])cc2)nn1-c1ccc([N+](=O)[O-])cc1,29.7% (inactive)
3,O=C1C=CC(O)=CC1=P(c1ccccc1)(c1ccccc1)c1ccccc1,96.2% (inactive)
4,O=C1C=CC(=O)N1c1cc(Cl)c(Cl)cc1Cl,113% (inactive)
5,COC1CC(C)C(OC)c2cc(O)cc(c2O)NC(=O)/C(C)=C/C=C\C(C)C(OC(N)=O)/C(C)=C\C(C)C1OC (stereo not given),5.82% (active)
6,O=[N+]([O-])c1ccc([I+]c2ccccc2)cc1,62.1% (inactive)
7,COc1cc(NC(=O)C2=C(C)NC(C)=C(C(=O)Nc3cc(OC)c(Cl)cc3OC)C2c2cccc([N+](=O)[O-])c2)c(OC)cc1Cl,14.3% (inactive)
8,NC1=C(Br)C(=O)c2ncccc2C1=O,2.56% (active)
9,Nc1cccc2cccc([N+](=O)[O-])c12,105% (inactive)
10,CC1(C)OCC(COC(c2ccccc2)(c2ccccc2)c2ccccc2)O1 (stereo not given),100% (inactive)
11,S=c1[nH]c2cc(Cl)ccc2s1,109% (inactive)
12,O=C(/C=C/C(Cl)(Cl)Cl)Nc1ccc(Cl)cc1,88.3% (inactive)
13,CCCCCCCCCCCC[n+]1ccc2ccccc2c1,25% (inactive)
14,O=C1Nc2ccc(Br)cc2C1=O,100% (inactive)
15,N=C(N)Sc1cccc[n+]1[O-],32.8% (inactive)
16,CCN(CC)CCNC(Cc1ccccc1)c1ccc(OCc2ccccc2)cc1 (stereo not given),30.4% (inactive)
17,Cc1onc(-c2ccccc2)c1C(=O)N/N=C/c1cc(Cl)cc(Cl)c1O,25.6% (inactive)
18,CC1(C)CCCC2=C1C(=O)N(SC(Cl)(Cl)Cl)C2=O,85.9% (inactive)
19,CCN(CC)c1ccc(/C=C\C(=O)c2ccc(NC(C)=O)cc2)cc1,45.6% (inactive)
20,COc1cc(/C=C/C(=O)CC(=O)/C=C/c2ccc(O)c(OC)c2)ccc1O,13.8% (inactive)

row,SMILES,growth
1,O=C1C(=O)c2cc([N+](=O)[O-])ccc2-c2ccccc21,-53.7% (active)
2,O=C(/C=C/c1ccccc1)c1ccccc1O,67.3% (inactive)
3,N=C1C=C(N)C(=O)c2ccccc21,-74.6% (active)
4,O=C(Cc1nc2cc(Cl)c(Cl)cc2nc1CC(=O)c1ccccc1)c1ccccc1,69.6% (inactive)
5,Cc1cc(C)c(C#N)c(Sc2nc(C)c([N+](=O)[O-])c(C)c2C#N)n1,58.8% (inactive)
6,O=C1C(=O)c2cccnc2-c2ncccc21,-20.5% (active)
7,CCC1C[N+]2=C(c3cc(OC)c(OC)cc3CC2)c2c1cc1n2CCc2cc(OC)c(OC)cc2-1 (stereo not given),87.9% (inactive)
8,c1ccc(-c2cc3cc4ccccc4cn3c2)cc1,100% (inactive)
9,O=C(Nc1cccc(C(F)(F)F)c1)Oc1ccc(Cl)c2cccnc12,2.21% (active)
10,CCCCCCCCCCCCCCCC[N+]1(C)CCCC1c1cccnc1 (stereo not given),77.9% (inactive)
11,CCC1CCCCN1C(=S)N/N=C(\C)c1ccccn1 (stereo not given),27.3% (inactive)
12,CC(C)(C)c1ccc(CCO)cc1,109% (inactive)
13,O=C(CCl)N1c2ccccc2Sc2c1ccc1ccccc21,39% (inactive)
14,O=C(Nc1ccc(Cl)c(Cl)c1)OCc1ccco1,29.7% (inactive)
15,COC(=O)Nc1nc2ccc(C3(c4ccc(F)cc4)OCCO3)cc2[nH]1,25.9% (inactive)
16,CCC[CH2][Sn]1([CH2]CCC)[O]C2C(CO)OC(n3ccc(N)nc3=O)C2[O]1 (stereo not given),-59.3% (active)
17,CN1CCC(c2ccccc2)(c2ccccc2)C(=O)C1,70.2% (inactive)
18,C[C@@]1(CO)[C@H](O)CC[C@@]2(C)[C@H]1CC[C@H]1C[C@@H]3C[C@@]12CC[C@@]3(O)COC(=O)CN,54% (inactive)
19,CC12CCC(O)CC1=CCC1C2CCC2(C)C3=NN=CC3CC12 (stereo not given),95.1% (inactive)
20,CCCCCCCCCCCCCCCCSC(=NCC)NCC,-36% (active)
